The panel holds about 83,000 compounds, 20% with a hit somewhere; the sample as a whole holds those more often.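 Note: values are percent growth. 100 is the growth of untreated cells, values between 100 and 0 indicate rising inhibition; between -100 and 0 indicates cell death.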 Calls of active or inactive are those of the source. The calls were made as follows: active = growth percent below 10; inactive = the rest.
How the values were obtained:
Experiment in all cases: NCI-60 one-dose screen, 48 h (100 = growth as untreated, 0 = no growth, -100 = all killed)
Details in all cases: 10 µM unless noted
SK-MEL-2 melanoma = system: SK-MEL-2 melanoma
EKVX NSCLC = system: EKVX NSCLC
SN12C renal = system: SN12C renal
UO-31 renal = system: UO-31 renal
TK-10 renal = system: TK-10 renal
ACHN renal = system: ACHN renal
CAKI-1 renal = system: CAKI-1 renal
A498 renal = system: A498 renal
CCRF-CEM leukemia = system: CCRF-CEM leukemia
MOLT-4 leukemia = system: MOLT-4 leukemia

Measured: growth

C=C1C(=O)O[C@H]2[C@H]1CC/C(COC(=O)/C=C/C(=O)OC/C1=C/CC[C@@]3(C)O[C@H]3[C@H]3OC(=O)C(=C)[C@@H]3CC1)=C\CC[C@@]1(C)O[C@@H]21
inactive: SK-MEL-2 melanoma 93.4% | EKVX NSCLC 88.2% | CAKI-1 renal 63.3% | A498 renal 102%
active: SN12C renal 4.73% | UO-31 renal -41.7% | TK-10 renal 0.985% | ACHN renal -13.5% | CCRF-CEM leukemia -12.9% | MOLT-4 leukemia 7.58%

COc1ccc(CCN2C(=O)/C(=C/c3ccc(C4Oc5ccccc5C5CC(c6ccccc6)=NN54)cc3)SC2=S)cc1 (stereo not given)
inactive: SK-MEL-2 melanoma 103% | EKVX NSCLC 97.4% | SN12C renal 101% | UO-31 renal 80.7% | TK-10 renal 104% | ACHN renal 102% | CAKI-1 renal 89.8% | A498 renal 115% | CCRF-CEM leukemia 36.6% | MOLT-4 leukemia 100%

O=S(=O)(NCCNc1nccc(-c2c(-c3ccc(F)c(O)c3)nc3sccn23)n1)c1ccc(F)cc1
active: UO-31 renal 3.56%
inactive: SK-MEL-2 melanoma 12.3% | EKVX NSCLC 55.7% | SN12C renal 28.5% | TK-10 renal 83.5% | ACHN renal 19.7% | CAKI-1 renal 20.6% | A498 renal 70.9% | CCRF-CEM leukemia 12.7% | MOLT-4 leukemia 11.7%

COc1ccc(Oc2nc(Nc3ccc(N4CCOCC4)cc3)ncc2NC(=O)Nc2cc(OC)cc(OC)c2)cc1
inactive: SK-MEL-2 melanoma 17.8% | EKVX NSCLC 73.1% | UO-31 renal 47.8% | TK-10 renal 28.4% | ACHN renal 17.4% | CAKI-1 renal 16.3% | CCRF-CEM leukemia 65% | MOLT-4 leukemia 36.8%
active: SN12C renal -12.7% | A498 renal 9.34%

Cc1ccc2nc(-c3ccc(C(=O)NNC(=S)Nc4ccccc4)cc3)[nH]c2c1
inactive: SK-MEL-2 melanoma 112% | EKVX NSCLC 93.2% | SN12C renal 93.9% | UO-31 renal 89.8% | TK-10 renal 151% | ACHN renal 99.6% | CAKI-1 renal 95.3% | A498 renal 46.6% | CCRF-CEM leukemia 88.8% | MOLT-4 leukemia 83.3%

COc1cccc(/C=C/C(=O)c2cc3c(N)c(C(=O)Nc4cccc5ccccc45)sc3nc2C)c1
active: SN12C renal -27.9% | A498 renal 4.07% | CCRF-CEM leukemia 7.04%
inactive: SK-MEL-2 melanoma 24.2% | EKVX NSCLC 39.9% | UO-31 renal 16.9% | TK-10 renal 32% | ACHN renal 35% | CAKI-1 renal 17.2% | MOLT-4 leukemia 16.8%

O=C(CSc1nnc(-c2cc(-c3ccccc3)nc3ccccc23)n1-c1ccccc1)Nc1ccc(C(=O)/C=C/c2ccc(Cl)cc2)cc1
inactive: SK-MEL-2 melanoma 112% | EKVX NSCLC 88.5% | SN12C renal 85.1% | UO-31 renal 84.4% | TK-10 renal 110% | ACHN renal 87.1% | CAKI-1 renal 81.5% | A498 renal 81.5% | CCRF-CEM leukemia 72.2% | MOLT-4 leukemia 68.6%

CO[C@H]1CC(=O)n2c3ccccc3c3c4c(c5c6ccccc6n1c5c32)C(=O)NC4=O
inactive: SK-MEL-2 melanoma 70.5% | EKVX NSCLC 71.8% | SN12C renal 65.6% | UO-31 renal 71.3% | TK-10 renal 37.3% | ACHN renal 68.1% | CAKI-1 renal 58.1% | A498 renal 56.2% | CCRF-CEM leukemia 78.3% | MOLT-4 leukemia 74.9%

O=C(CCSc1nnc2n(Cc3ccccc3)c(=O)c3c4c(sc3n12)CCCC4)N1CCN(c2ccccc2)CC1
inactive: SK-MEL-2 melanoma 99.1% | EKVX NSCLC 91.8% | SN12C renal 94.8% | UO-31 renal 94.5% | TK-10 renal 101% | ACHN renal 93.2% | CAKI-1 renal 92.8% | A498 renal 106% | CCRF-CEM leukemia 127% | MOLT-4 leukemia 111%

CC(C)N1C(=O)/C(=c2\sc3n(c2=O)C2C(NN=3)N(C)C(=O)N2C)c2ccccc21 (stereo not given)
inactive: SK-MEL-2 melanoma 73.5% | EKVX NSCLC 88.8% | SN12C renal 81.7% | UO-31 renal 52.7% | TK-10 renal 94.5% | ACHN renal 59.2% | CAKI-1 renal 28.6% | A498 renal 23.8% | CCRF-CEM leukemia 69.8% | MOLT-4 leukemia 71.5%

O=C(Nc1ccccc1N1CCCC1=O)c1oc2ccc(F)cc2c1-c1cnn(-c2ccccc2)c1
active: UO-31 renal 9.1% [50 µM]
inactive: SK-MEL-2 melanoma 72.8% [50 µM] | EKVX NSCLC 58.3% [50 µM] | SN12C renal 48.5% [50 µM] | TK-10 renal 95.4% [50 µM] | ACHN renal 46% [50 µM] | CAKI-1 renal 35.7% [50 µM] | A498 renal 29.2% [50 µM] | CCRF-CEM leukemia 56.6% [50 µM] | MOLT-4 leukemia 37% [50 µM]

COC(=O)c1nc(-c2ccccc2)oc1S(=O)(=O)NCC(c1ccc(Cl)cc1)N1CCOCC1 (stereo not given)
active: CCRF-CEM leukemia -21% | MOLT-4 leukemia 7.96%
inactive: SK-MEL-2 melanoma 80.9% | EKVX NSCLC 96.7% | SN12C renal 81.2% | UO-31 renal 60% | TK-10 renal 62.3% | ACHN renal 64.7% | CAKI-1 renal 71.2% | A498 renal 90.4%

Cc1nc2ccccc2c(/C=C/c2ccccc2)c1C(=O)/C=C/c1ccccc1
inactive: SK-MEL-2 melanoma 27% | EKVX NSCLC 45.9% | SN12C renal 23.4% | UO-31 renal 35.8% | TK-10 renal 31% | ACHN renal 17.4% | CAKI-1 renal 34.7% | A498 renal 74% | MOLT-4 leukemia 10.8%
active: CCRF-CEM leukemia 6.85%

CCN1C(=O)N(CC)C2C1NN=c1s/c(=C3\C(=O)N(CCC(C)C)c4ccccc43)c(=O)n12 (stereo not given)
active: A498 renal -1.36%
inactive: SK-MEL-2 melanoma 60.8% | EKVX NSCLC 48.2% | SN12C renal 25.2% | UO-31 renal 29.5% | TK-10 renal 79.8% | ACHN renal 30.7% | CAKI-1 renal 29.9% | CCRF-CEM leukemia 13.7% | MOLT-4 leukemia 20.7%

COc1cc(OC)c(/C=C/C(=O)c2c(O)cc(OC)c(C3CCN(C)CC3)c2OC)c(OC)c1
inactive: EKVX NSCLC 22.9% | A498 renal 17.8%
active: SK-MEL-2 melanoma -57.8% | SN12C renal 4.89% | UO-31 renal -76.2% | TK-10 renal -82.5% | ACHN renal -98.3% | CAKI-1 renal -62.8% | CCRF-CEM leukemia -19.3% | MOLT-4 leukemia -34.4%

CCN1C(=O)N(CC)C2C1NN=c1s/c(=C\c3cnc(C)n3C)c(=O)n12 (stereo not given)
inactive: SK-MEL-2 melanoma 39.2% | EKVX NSCLC 49.7% | SN12C renal 33.4% | UO-31 renal 40.9% | TK-10 renal 51.5% | ACHN renal 34.3% | CAKI-1 renal 26% | MOLT-4 leukemia 35%
active: A498 renal -9.65% | CCRF-CEM leukemia 9.03%

CN1CCN(CCOc2ccc(-c3cnc4c(-c5ccc(F)cc5)cnn4c3)cc2)CC1
active: MOLT-4 leukemia 8.99%
inactive: SK-MEL-2 melanoma 81.8% | EKVX NSCLC 76.3% | SN12C renal 61.6% | UO-31 renal 32.3% | TK-10 renal 75.1% | ACHN renal 46.6% | CAKI-1 renal 45.5% | A498 renal 74.9% | CCRF-CEM leukemia 17.6%

C=C1CC[C@@H]2C(C)(C)[C@@H](O)CC[C@@]2(C)[C@@H]1COc1ccc2ccc(=O)oc2c1
inactive: SK-MEL-2 melanoma 88.3% | EKVX NSCLC 60.3% | SN12C renal 74.9% | UO-31 renal 52.6% | TK-10 renal 95% | ACHN renal 80.1% | CAKI-1 renal 73.5% | A498 renal 68.9% | CCRF-CEM leukemia 60.8% | MOLT-4 leukemia 47.4%

N#C/C(=C\C=C\c1ccc(-c2cc(Cl)ccc2Cl)o1)c1nc2ccccc2s1
inactive: SK-MEL-2 melanoma 104% | EKVX NSCLC 80.2% | SN12C renal 92% | UO-31 renal 68.2% | TK-10 renal 118% | ACHN renal 90.5% | CAKI-1 renal 75.1% | A498 renal 126% | CCRF-CEM leukemia 91.8% | MOLT-4 leukemia 99.1%

CCCC(CC)(C(=O)Nc1ccc2nc(C)cc(N)c2c1)C(=O)Nc1ccc2nc(C)cc(N)c2c1
inactive: SK-MEL-2 melanoma 108% | EKVX NSCLC 101% | SN12C renal 105% | UO-31 renal 90.1% | TK-10 renal 96.5% | ACHN renal 105% | CAKI-1 renal 91.9% | A498 renal 104% | CCRF-CEM leukemia 99.9% | MOLT-4 leukemia 98.8%

Cc1cc2c(cc1C)N(C(=O)CCl)CC(=O)N2
inactive: SK-MEL-2 melanoma 63.2% | EKVX NSCLC 119% | SN12C renal 39.2% | UO-31 renal 78.3% | TK-10 renal 44.5% | CAKI-1 renal 103% | A498 renal 82.9% | MOLT-4 leukemia 17.1%
active: ACHN renal -8.11% | CCRF-CEM leukemia -19.9%

CNC(=O)c1ccccc1Nc1nc(Nc2cc(OC)c(OC)c(OC)c2)ncc1Br
active: SK-MEL-2 melanoma -77.4% | EKVX NSCLC -10.4% | SN12C renal -40.7% | UO-31 renal -17.6% | TK-10 renal -31.4% | CAKI-1 renal 2.5% | A498 renal -88.4%
inactive: ACHN renal 12.5% | CCRF-CEM leukemia 71.3% | MOLT-4 leukemia 66.3%

O=C(NNC(=O)c1ccc(NC(=O)c2ccccn2)cc1)Nc1ccc2ccccc2c1
inactive: SK-MEL-2 melanoma 114% | EKVX NSCLC 113% | SN12C renal 101% | UO-31 renal 82.5% | TK-10 renal 111% | ACHN renal 104% | CAKI-1 renal 106% | A498 renal 137% | CCRF-CEM leukemia 104% | MOLT-4 leukemia 108%

CN(C)CCN1C(=O)c2cccc3c(/C=C/CN4C(=O)c5cccc6cccc(c56)C4=O)ccc(c23)C1=O
inactive: SK-MEL-2 melanoma 104% | EKVX NSCLC 109% | SN12C renal 79.9% | UO-31 renal 72% | TK-10 renal 121% | ACHN renal 72.7% | CAKI-1 renal 91% | A498 renal 81.4% | MOLT-4 leukemia 34.3%
active: CCRF-CEM leukemia -44.1%

Nc1nc2c(c3ncccc13)C(c1cccc(Cl)c1)Cc1ncccc1-2 (stereo not given)
inactive: SK-MEL-2 melanoma 25.3% | EKVX NSCLC 39.8% | SN12C renal 36.7% | UO-31 renal 38% | TK-10 renal 55.8% | ACHN renal 45.5% | CAKI-1 renal 30.2% | CCRF-CEM leukemia 19.7% | MOLT-4 leukemia 14.5%
active: A498 renal -7.23%

C#CC#CC#CC#CC#CC#CC#CC#CCC1OC[C@H](COC(=O)O[C@@H](C(=O)O[C@H]2C[C@@]3(O)[C@@H](OC(=O)c4ccccc4)[C@@H]4[C@]5(OC(C)=O)CO[C@@H]5C[C@H](O)[C@@]4(C)C(=O)[C@H](OC(C)=O)C(=C2C)C3(C)C)[C@@H](NC(=O)c2ccccc2)c2ccccc2)O1 (stereo not given in full)
inactive: SK-MEL-2 melanoma 36.2% | EKVX NSCLC 60.2% | SN12C renal 31.2% | UO-31 renal 95.1% | TK-10 renal 84.9% | ACHN renal 69.8% | CAKI-1 renal 59.5% | CCRF-CEM leukemia 15.1% | MOLT-4 leukemia 28.5%
active: A498 renal -1.18%

Source: PubChem BioAssay (NCI)
